In all, about 65,000 compounds went through this assay and about 2,100 (3.2%) showed an effect of 50% or more. The median lay at about -52%. This is one part of a sample in which strong results are shown more often than they occur.

For the experiment, the system named is Plasmodium falciparum. The experiment is described as follows: Screen against P. falciparum Asexual Blood Stage (ABS), at 5uM. In kind it is functional, Dd2. The settings on record: tested at 5 uM.
Regarding `Cn1cnc2c1CCN(Cc1csc(-c3ccco3)n1)C2`, the INHIBITION was found to be 51.3%.
For `Cc1c(C)n(-c2ccccn2)c2nc3c(c(N)c12)CCCC3`, the INHIBITION is listed as 21.3%.
As to `CC(=O)NCCNC(=O)c1cc(COc2ccccc2)[nH]n1`, the INHIBITION is reported as -173%.
Turning to `c1ccc(-c2cc(CNCCCN3CCCCC3)c3nnnn3c2)cc1`, the INHIBITION turned out to be 65.4%.
Consider `Cc1sc2c(C3CCNCC3)nc(Nc3cccc(F)c3)n2c1C`, for which the INHIBITION was -126%.
To `COc1ccc(-c2cccc3c2OC(CN)C3)cc1F` (stereo not drawn) belongs 62.6%; to `COCC1CN(C(=O)COc2ccccc2)Cc2ncn(C)c21` (stereo not drawn), -14.4%.
For `Cc1nn(C)c2c(N3CCN(C(=O)C4CCCO4)CC3)ncnc12` (stereo not drawn) the value was 9.5%.
Consider `Cc1cccc(CO[C@@H]2CO[C@@]3(CCN(S(=O)(=O)N(C)C)C3)C2)n1`, for which the INHIBITION was found to be -44.7%.
Turning to `CC(C)c1nc(CN2CCCCC2)cs1`, the INHIBITION was found to be -114%.
To `Cc1cnn(CC2CCN(CC(O)c3ccc(F)cc3)CC2)c1` (stereo not drawn) belongs 29.3%.
On to `O=C(c1ccccn1)N1CCC2(COc3ncccc3S(=O)(=O)N2)C1` (stereo not drawn), for which the INHIBITION is -69.3%.
Consider `Fc1cccc(CN2C[C@@H]3COC[C@]3(COCc3ccncc3)C2)c1`, for which the INHIBITION is on record as -28.5%.
Consider `CC1(C)CN(CCC(=O)NCc2cccc(Cl)c2)CC[C@]1(C)O`, for which the INHIBITION is 53.1%.
Consider `CCCN1CCC(NC(=O)c2csc(C)c2-c2ccccc2)CC1`, for which the INHIBITION was 28.9%.
For the compound `CN1CCN(C2CCN(CCOc3cccc(Cl)c3)CC2)C1=O`, the INHIBITION was -9.24%.
For `OCCN1CCc2[nH]nc(C(c3ccccc3)c3ccccc3)c2C1` the value was 61.7%; for `O=C(Cc1ccsc1)N1CCCC(c2n[nH]c3ncccc23)C1` (stereo not drawn), -37.1%.
In the case of `Cc1c(C(=O)NCC2CCS(=O)(=O)C2)cnn1-c1ccccc1` (stereo not drawn), the INHIBITION is given as -29.9%.
To `CC(=O)N1CCN(c2ccccc2CNc2cc(F)cc(F)c2)CC1` belongs 14%; to `COc1cccc(COCC(=O)N2CCCC2Cn2cccn2)c1` (stereo not drawn), -10.1%.
As to `CCOC(=O)C1CCN(c2cc(C(=O)N3CCOCC3)nc(C)n2)CC1`, the INHIBITION is -5.84%.
To `Cc1ccc(=O)n(CC2(O)CCN(Cc3c(F)cccc3F)CC2)n1` belongs -42.4%; to `CC(C)[C@@H]1CN(Cc2ccsc2)C[C@H]1NS(=O)(=O)N(C)C`, 66.3%; to `CC(=O)Nc1nc(C(=O)NCCOc2ccc(C)cc2)cs1`, -4.82%.
For `COc1ccc(CC(=O)NC(C)c2nc3cccnc3n2C(C)C)cc1` (stereo not drawn) the value was -100%.
To `Cc1ccc(CNC(=O)c2ccc(=O)n(C)n2)c(OCC2CC2)c1` belongs -124%.
Take `Cc1cnn(CC(C)NCc2nc(-c3cccs3)no2)c1` (stereo not drawn): the INHIBITION is given as -73.4%.
With `CC(C)n1c(=O)c2ccccc2n(CCN(C)C)c1=O`, the INHIBITION is recorded as 36.1%.
For `CSCCNc1ccc(C(=O)N(C)Cc2ccc3ccccc3n2)cn1` the value was -73.9%; for `COc1ccc(-n2cccn2)c(CN2CCC3(CCNCC3)C2)c1`, 31.9%; for `Cc1csc(CCCNC(=O)NC2CC(=O)N(C(C)(C)C)C2)n1` (stereo not drawn), -57%.
To `CC(C)(C)OC(=O)NC(C)(C(N)=O)c1cccc(Cl)c1` (stereo not drawn) belongs -135%; to `O=c1oc(-c2cccs2)nn1CC(O)c1ccc2c(c1)CCC2` (stereo not drawn), -20%; to `O=C1NC(c2ccccc2)=N[C@@]12CC[C@@H]1CN(Cc3ccccc3)C[C@@H]12`, 42.6%.
For the compound `Cc1ccc(OCC(=O)Nc2ccc(S(C)(=O)=O)cc2)cc1C`, the INHIBITION is -89.1%.
For `CC(=O)N1CCCC(c2cccc(-n3ccnc3)n2)C1` (stereo not drawn) the value was -75.7%.
For `CC(=O)Nc1cccc(OCCNC(=O)N(C)Cc2ccccc2)c1` the value was -47.8%; for `CN(Cc1ccccc1)S(=O)(=O)N1C[C@H](C2CC2)[C@@H](N)C1`, 58%.
On to `Cc1cnc(CNC2CCc3nc(C(C)C)nn3C2)cn1` (stereo not drawn), for which the INHIBITION is reported as -20.3%.
To `Cc1ccc2cccc(S(=O)(=O)N(C)CC3CCN(C)CC3)c2n1` belongs 58.6%.
To `CO[C@H]1CN(Cc2cc(Cn3cncn3)c(C)cc2C)CC[C@H]1N` belongs -28.2%.
To `CC(C)(C#N)c1ccccc1CN1CCC(N2CCCC2=O)CC1` belongs -50.6%.
Turning to `CNC(=O)N1CCC2(CC1)c1ncc(-c3cccc(F)c3)n1CCN2C`, the INHIBITION is given as -74%.
To `NCCn1nc(C2CCN(C(=O)Cc3ccccc3)C2)c2nccnc21` (stereo not drawn) belongs -28.7%.
For the compound `Cc1ccc(NC2CCN(C(=O)c3sccc3C3CC3)CC2)nn1`, the INHIBITION is -28.9%.
Take `OC(CNC1CCOCC1)c1ccc(Cl)c(F)c1` (stereo not drawn): the INHIBITION is on record as 50.9%.
Take `CN(Cc1ccco1)[C@@H]1CN(Cc2nccs2)C[C@@H]2CCCO[C@@H]21`: the INHIBITION is given as 31.1%.
`CN1CCCCc2c1nc1c(c2N)CCCC1`: the INHIBITION turned out to be 63.8%.
Turning to `CCN(CC)CCn1cnc(-c2ccccc2)c1-c1cnc(C)s1`, the INHIBITION came out at 54.2%.
To `Cc1ccccc1C(C)N(C)Cc1nc2c(cnn2C)c(=O)[nH]1` (stereo not drawn) belongs -198%; to `Cc1nc(CN2CCCN(C(=O)c3cccnc3O)CC2)cs1`, 49.4%.
To `Cc1ccc(CN(CCCN(C)C)Cc2cnc(C)n2C)o1` belongs -17.8%.

The values are drawn from ChEMBL document CHEMBL4513216, “Probing the Open Global Health Chemical Diversity Library for Multistage-Active Starting Points for Next-Generation Antimalarials” (ACS Infect Dis, 2020).
